The values below come from PubChem BioAssay (Tox21).

Values joined by “and” are separate entries in the source; they are usually repeats but may differ in a detail not shown here. Identical values can stand only once. Unmarked numbers belong to inactive results. Results filed as inconclusive are left out. Active and inactive are the calls of the source. Unless noted, calls follow the shape of the dose curve; as a rule, active = well fitted curve in the direction sought with a large enough effect in the repeat runs; inconclusive = weak or mixed curves; inactive = no such curve, though single readings can be large; an effect the other way counts as inactive or inconclusive.

A short description of test [1]: qHTS assay for small molecules that induce genotoxicity in human embryonic kidney cells expressing luciferase-tagged ATAD5 (AID 651632). Also: nearly all actives have a fitted effect of over 15% in size. As to conditions: HEK293T ATAD5-luciferase induction, 16 h; series mostly up to 83.3 µM. The method, boiled down:
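HEK293T cells carrying luciferase-tagged ATAD5 were given compound or DMSO vehicle and incubated 16 hr at 37C, 5% CO2. Luciferase activity was read after 30 min at room temperature with Amplite; a rise signals genotoxic stress.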
(Quantitative high-throughput screening tests each substance at several concentrations.)

Test [2] can be described thus: qHTS assay for small molecule agonists of the p53 signaling pathway - cell viability (AID 651633; calls by dose curve;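 also: p53RE-bla HCT reporter cells with a stable beta-lactamase p53 reporter; nearly all actives have a fitted effect of over 30% in size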). As to conditions: p53RE-bla HCT-116 viability, ATP luminescence, 16 h; series mostly up to 83.3 µM. The gist of the method: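 p53RE-bla cells, seeded at 4,000 per well and rested 5 h at 37 C/5% CO2, received compounds in DMSO for 16 h at 37 C. CellTiter-Glo was then added, and luminescence was read after 30 min at room temperature to gauge cytotoxicity.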

Test [3] in a line: qHTS assay for small molecules that induce genotoxicity in human embryonic kidney cells expressing luciferase-tagged ATAD5 - cell viability (AID 651634; calls by dose curve; also: nearly all actives have a fitted effect of over 25% in size). Conditions: HEK293T ATAD5-luc cells viability, CellTiter-Fluor, 15.5 h; series mostly up to 83.3 µM. The gist of the method: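 HEK293T cells carrying luciferase-tagged ATAD5, 2,000 cells/well, exposed to compound for 15.5 hr at 37C. Viability read as live-cell protease activity by CellTiter-Fluor fluorescence after 30 min at 37C.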

Test [4] in a line: qHTS assay for small molecule disruptors of the mitochondrial membrane potential - cell viability (AID 720634; calls by dose curve;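 also: human HepG2 liver cancer cells; nearly all actives have a fitted effect of over 20% in size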). Conditions: HepG2 viability, ATP luminescence (CellTiter-Glo), 1 h; series mostly up to 83.2 µM. The method, boiled down: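 HepG2 cells, 2,000 per well, attached overnight, then treated 1 hr at 37 C, 5% CO2. Viability read as ATP by CellTiter-Glo luminescence after 30 min at room temperature. Read in the same wells as the m-MPI membrane-potential dye assay.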

Test [5] in a line: qHTS assay for small molecule disruptors of the mitochondrial membrane potential (AID 720635). Also: potency is read from the fitted curve at half-maximal effect. Conditions: HepG2 mitochondrial membrane potential, Mito-MPS dye ratio; series mostly up to 83.2 µM. The method, boiled down: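 HepG2 cells (2,000/well) attached overnight at 37C, then took compound for 1 hr at 37C, 5% CO2. Mito-MPS dye was added for 30 min; fluorescence was read at 490/535 nm (monomers) and 540/590 nm (aggregates).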

Test [6] is described as follows: qHTS assay to test for compound auto fluorescence at 590 nm (red) in HepG2 cells (AID 720674). As to conditions: HepG2 autofluorescence, red 540/590 nm, 1 h; series mostly up to 91.3 µM. The gist of the method: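 Rose Bengal sodium served as the red fluorophore standard. HepG2 monolayers (overnight attachment, MEM with 10% FBS) were exposed to test compounds for 1 hr at 37 C and read at Ex 540/Em 590 nm.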

The nature of test [7]: qHTS assay to test for compound auto fluorescence at 535 nm (green) in HepG2 cells (AID 720675). As to conditions: green autofluorescence 485/535 nm, 1 h; series mostly up to 91.3 µM.
Test [8] is described as follows: qHTS assay to test for compound auto fluorescence at 460 nm (blue) in HEK293 cells (AID 720678). As to conditions: blue autofluorescence 405/460 nm; series mostly up to 91.3 µM. The gist of the method:
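Measured: blue fluorescence (Ex 405/Em 460 nm) of compound-treated HEK293 cells, incubated overnight at 37C with 5% CO2 and scaled to triamterene equivalents.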

Test [9] is described as follows: qHTS assay to test for compound auto fluorescence at 590 nm (red) in HEK293 cells (AID 720679). As to conditions: red autofluorescence 540/590 nm; series mostly up to 91.3 µM. The method, boiled down:
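Using HEK293 cells at 2,000 per well, the screen added 23 nL of each compound after cell attachment and incubated overnight (37C, 5% CO2). The plate reader then captured red-label fluorescence, Ex/Em 540/590nm.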

Test [10] is described as follows: qHTS assay to test for compound auto fluorescence at 535 nm (green) in HEK293 cells (AID 720680). As to conditions: green autofluorescence 485/535 nm; series mostly up to 91.3 µM.
Test [11] is described as follows: qHTS assay to test for compound auto fluorescence at 460 nm (blue) in HEK293 cell free culture (AID 720681). Conditions: cell-free medium, autofluorescence 405/460 nm (blue); series mostly up to 91.3 µM. The method, boiled down: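 Test compounds were pinned into cell-free culture medium (DMEM with 10% FBS) and fluorescence was read directly at Ex/Em 405/460 nm. Signals were expressed as fluorescence equivalents of triamterene, with DMSO vehicle as control.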

Test [12] is described as follows: qHTS assay to test for compound auto fluorescence at 535 nm (green) in HEK293 cell free culture (AID 720682). As to conditions: cell-free medium, green autofluorescence 485/535 nm, stronger effect = higher value; series mostly up to 91.3 µM. The gist of the method:
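Intrinsic compound fluorescence is measured in culture medium containing 10% FBS, with excitation at 485 nm and detection at 535 nm, referenced to fluorescein.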

Test [13] is described as follows: qHTS assay to test for compound auto fluorescence at 590 nm (red) in HEK293 cell free culture (AID 720683). Conditions: cell-free medium autofluorescence, Ex540/Em590 red; series mostly up to 91.3 µM. The gist of the method: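 Tox21 10K library compounds were pinned into cell-free DMEM with 10% FBS and fluorescence was read at excitation 540 nm. Activity is expressed as Rose Bengal sodium equivalency.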

Test [14] can be described thus: qHTS assay to test for compound auto fluorescence at 590 nm (red) in HepG2 cell free culture (AID 720684). As to conditions: cell-free medium autofluorescence, red 540/590 nm; series mostly up to 91.3 µM. The method, boiled down: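 Red fluorescence (540 nm excitation, 590 nm emission) was measured after compound transfer into cell-free MEM supplemented with 10% FBS. Values are equivalencies against Rose Bengal sodium.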

The nature of test [15]: qHTS assay to test for compound auto fluorescence at 460 nm (blue) in HepG2 cell free culture (AID 720685). Conditions: Cell-free culture medium, blue autofluorescence 405/460 nm; series mostly up to 91.3 µM. The method, boiled down:
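Compound (23 nL) or DMSO pinned into cell-free MEM with 10% FBS; blue fluorescence read at 405/460 nm excitation/emission, expressed as auto-fluorescence equivalency to triamterene.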

The nature of test [16]: qHTS assay to test for compound auto fluorescence at 535 nm (green) in HepG2 cell free culture (AID 720686). Conditions: Cell-free medium, green autofluorescence 485/535 nm; series mostly up to 91.3 µM.
Test [17] can be described thus: qHTS assay to test for compound auto fluorescence at 460 nm (blue) in HepG2 cells (AID 720687). As to conditions: autofluorescence 405/460 nm, 1 h; series mostly up to 91.3 µM. The method, boiled down: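 Cells (2,000/well in MEM with 10% FBS) attached overnight at 37 C, then were exposed to compound or DMSO for 1 hr at 37 C, 5% CO2. Fluorescence read at Ex/Em 405/460 nm, expressed as triamterene-equivalent signal.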

The target of test [18] is Glucocorticoid receptor (Homo sapiens) (UniProt P04150). Description: qHTS assay to identify small molecule agonists of the glucocorticoid receptor (GR) signaling pathway (AID 720691; active = well fitted activation curve with a large enough effect in the signal ratio in the repeat runs, not every such curve was filed as active; the % refers to the signal ratio). As to conditions: GR-bla HeLa, beta-lactamase reporter ratio, 18 h; series mostly up to 62.4 µM. The method, boiled down:
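GR-bla HeLa cells carrying a GRE-driven beta-lactamase reporter, exposed to compounds for 18 h at 37 C. Reporter activation read as fluorescence after 2 h with LiveBLAzer B/G FRET substrate at room temperature.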

Test [19] shares this target. The experiment in a line: qHTS assay to identify small molecule antagonists of the glucocorticoid receptor (GR) signaling pathway (AID 720692; active = well fitted inhibition curve with a large enough effect in the signal ratio in the repeat runs, not every such curve was filed as active; the % refers to the signal ratio). As to conditions: GR-bla HeLa, beta-lactamase FRET ratio, dexamethasone-stimulated, 18 h; series mostly up to 58.5 µM. The method, boiled down:
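GR-bla HeLa cells carrying a GRE-driven beta-lactamase reporter received compound after 4 h plating, then dexamethasone (5 nM final). After 18 h at 37C, the FRET substrate was loaded for 2 h at room temperature and fluorescence read.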
% is scaled to controls: 0 for no effect and ±100 for the full control effect.

Chain of Glucocorticoid receptor (Homo sapiens) (P04150 whole entry, looked up): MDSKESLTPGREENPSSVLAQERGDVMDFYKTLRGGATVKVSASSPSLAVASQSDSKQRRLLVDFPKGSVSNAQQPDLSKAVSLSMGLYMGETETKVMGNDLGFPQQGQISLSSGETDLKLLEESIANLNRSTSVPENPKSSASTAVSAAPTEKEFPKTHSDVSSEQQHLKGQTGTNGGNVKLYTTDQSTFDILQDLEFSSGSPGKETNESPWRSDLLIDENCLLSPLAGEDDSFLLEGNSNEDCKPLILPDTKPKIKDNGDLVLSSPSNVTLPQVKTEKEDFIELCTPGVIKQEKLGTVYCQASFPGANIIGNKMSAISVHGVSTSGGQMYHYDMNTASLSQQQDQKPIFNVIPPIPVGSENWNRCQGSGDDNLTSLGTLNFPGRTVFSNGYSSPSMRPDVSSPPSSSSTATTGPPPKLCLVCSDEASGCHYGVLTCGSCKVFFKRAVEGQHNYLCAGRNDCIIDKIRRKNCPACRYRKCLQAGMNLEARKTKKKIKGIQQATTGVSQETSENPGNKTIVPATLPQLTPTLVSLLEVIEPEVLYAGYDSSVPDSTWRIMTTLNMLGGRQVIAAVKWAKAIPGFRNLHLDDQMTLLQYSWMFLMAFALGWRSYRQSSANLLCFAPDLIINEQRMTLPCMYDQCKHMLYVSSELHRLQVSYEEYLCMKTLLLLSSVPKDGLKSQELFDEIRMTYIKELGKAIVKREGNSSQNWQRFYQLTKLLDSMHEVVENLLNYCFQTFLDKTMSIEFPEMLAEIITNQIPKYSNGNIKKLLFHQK

`FC(Cl)(Cl)C(F)(Cl)Cl`: the Potency result in test [1], in [2], in test [3], in [4] and in test [5] was “inactive” each time. In addition, the result in [6], in test [7], in test [8], in test [9], in [10] and in [11] was inactive. In addition, the molecule was called inactive in test [12], in test [13], in test [14], in test [15], in test [16] and in test [17].

For `CCCCCBr`, the Potency result in test [1], in [2], in test [3], in [4], in [18] and in [19] was “inactive” each time. Also, the molecule was called inactive in test [6], in test [8], in test [9], in test [10], in test [11] and in test [12]. For the same molecule, the outcome in [13], in [14], in [15], in test [16] and in [17] was inactive.

Turning to `C[C@H]1[C@@H]2Cc3ccc(O)cc3[C@@]1(C)CCN2C`, the Potency result in [1], in [2], in test [3], in test [4], in test [5] and in test [18] was “inactive” in each case. For the same molecule, the Potency entry in test [19] was “inactive”. The molecule was called inactive in test [6], in test [7], in test [8], in test [9], in [10] and in test [11]. In addition, the result in test [12], in test [14], in [15], in [16] and in [17] was inactive.

Regarding `Cc1nc(N(C)C)nc(OC(=O)N(C)C)c1C`, the Potency result in test [1], in [2], in test [3], in test [5], in test [18] and in test [19] was “inactive” in each case. Also, the molecule was called inactive in test [6], in test [7], in test [8], in test [9], in test [10] and in [11]. In addition, the molecule was called inactive in [12], in test [13], in [14], in [15], in test [16] and in [17].

`CN1C[C@H](C(=O)N[C@]2(C)O[C@@]3(O)[C@@H]4CCCN4C(=O)[C@H](Cc4ccccc4)N3C2=O)C=C2c3cccc4[nH]cc(c34)C[C@H]21`: the Potency entry in [1], in [2], in [4] and in [18] was “inactive” in each case. Besides, the Potency in test [5] is 4.22 µM (active) and 9.73 µM (active) and 18 µM (active). The molecule was called inactive in test [6], in test [7], in test [8], in test [9], in [10] and in test [11]. Further, the molecule was called inactive in test [12], in test [13], in [14], in test [15], in test [16] and in test [17].

On to `COc1ccc(C(=O)c2c(C)n(CCN3CCOCC3)c3ccccc23)cc1`, for which the Potency result in test [1], in [2], in [3] and in test [18] was “inactive” in each case. Further, the molecule was called inactive in test [6], in test [8], in test [9], in test [10], in [11] and in test [12]. The call in [13], in test [14], in [15], in test [16] and in test [17] was inactive.

For the molecule `CCCCCCCCCCCCN=C(N)N`, the activation is -6.24% [at 3.63 µM] in [1] and -0.603% [at 3.1 µM] in test [18]. Moreover, the activity change, negative = cytotoxicity in [2] was -15.7% [at 3.63 µM]. The activity, negative = cytotoxicity in [3] is -6.8% [at 3.63 µM]. Further, the fluorescence, relative to Rose Bengal in test [6] is 0.188% [at 3.72 µM]. In test [8], the fluorescence, % of triamterene was -0.0427% [at 3.72 µM]. Further, the fluorescence, % of fluorescent control in test [9] is 0.144% [at 3.72 µM]; in [11], -0.0835% [at 3.72 µM]; in [13], 0.145% [at 3.72 µM]; in test [15] it was -0.0023% [at 3.72 µM]; in [17] it was 0.0214% [at 3.72 µM]. Also, the fluorescence, % of fluorescein in [10] was 0.14% [at 3.72 µM]. Further, in test [12], the activity change was 0.0011% [at 3.72 µM]. For the same molecule, the fluorescence, % of Rose Bengal in [14] is 0.0947% [at 3.72 µM]. Besides, the fluorescence, % of fluorescein control in test [16] was -0.0679% [at 3.72 µM].
